Source: PubChem (National Center for Advancing Translational Sciences (NCATS))
Shiga toxin inh: blocks Shiga toxin action in Vero cells | Vero cells, Shiga toxin protein synthesis inhibition reporter | inhibition, % at 38.7 µM | 290,000 compounds, 9.2% hits; in the data active means inhibition mostly above about 28%, no sharp cut-off; inactive means mostly below about 43%
FMDV antiviral: foot and mouth disease virus antiviral activity; 410,000 compounds, 1.2% hits; FMDV antiviral cell-based qHTS; AID 1159524; Potency, µM (doses to about 57.9 µM), hits mostly inhibitors; calls by dose curve; tested in HEK293T cells; further: read-out not given here; nearly all actives have a fitted effect of over 45% in size
CHX counter: counter-screen hit for Shiga toxin inhibitors, cycloheximide | cell reporter, cycloheximide protein synthesis inhibition counterscreen | max response, % | 300,000 compounds, 12% hits | AID 2314; in the data active means max response mostly above about 13%, no sharp cut-off; inactive means mostly below about 14%; further: read at 38.3 µM for the half of the compounds with a filed dose
Sm TGR block: S. mansoni TGR enzyme inhibition | Q962Y6 | 360,000 compounds, 3% hits | Potency, µM (highest dose often 114 µM), actives largely listed as inhibitors | purified TGR, DTNB reduction, TNB absorbance 405 nm | AID 485364; active means well fitted inhibition curve with a large enough effect; inconclusive means small, poorly fitted or top-dose-only effect; inactive means no such curve, though single readings can be large or run the other way; further: nearly all actives have a fitted effect of over 60% in size
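TGR 20 nM + NADPH 100 uM (dispensed conc.), cpd preinc 15 min RT; start with NADPH (500 uM addition) then DTNB (15 mM addition). Kinetic TNB absorbance, 405 nm filter. Four-parameter Hill fit across titration.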
A number is an active result; 0 = inactive; ? = inconclusive; - = no result given; [ ] = another dose, or the depositor's remark. The list is not random: actives were taken first. Their share in the collection is about 12%.

SMILES	Shiga toxin inh	FMDV antiviral	CHX counter	Sm TGR block
CCOc1ccc(C=Nc2cccc3ncccc23)cc1	0	0	0	0
Fc1ccc(-c2csc(NC3=NCCC3)n2)cc1	109.3	0	21.4	0
O=C(COC(=O)c1c(F)cccc1Cl)NC(=O)Nc1ccc2c(c1)OCCO2	-	0	-	0
CCOc1ccc(N2C(=O)CC(N3CCN(C(=O)c4ccco4)CC3)C2=O)cc1 (stereo not given)	0	0	0	44.7µM
O=C(CSc1nc2ccsc2c(=O)n1NC(=O)c1ccccc1)Nc1nccs1	36	0	41	0
O=C(N/N=C/c1c[nH]c2ccccc12)c1ccccc1Cl	0	0	25.9	0
CCN(C(=O)CSc1nnc(-c2ccco2)n1Cc1ccccc1)C1CCS(=O)(=O)C1 (stereo not given)	-	0	-	?
COc1cc(NS(C)(=O)=O)ccc1Cc1c2ccccc2nc2ccccc12	-	0	-	-
CCOc1ccc(N2C(=O)C3CC(C)=C(C)CC3C2=O)c([N+](=O)[O-])c1 (stereo not given)	0	0	0	20µM
O=C(Nc1cccc(C(=O)NC2CC2)c1)c1ccc(Cl)c(S(=O)(=O)N2CCOCC2)c1	-	?	-	0
COc1cc(NC(=O)CCc2nc3cccnc3n2Cc2cccs2)cc(OC)c1OC	-	?	-	0
Cc1ncc2c(c1CNS(=O)(=O)N(C)C)CCN(C(=O)/C=C/c1ccccc1Cl)C2	-	0	-	-
CCOC(=O)c1cc2c(=O)n3ccccc3nc2n(CC2CCCO2)c1=NC(=O)c1ccc(OC)cc1OC (stereo not given)	-	0	-	0
CCOC(=O)c1nnc2cc(-c3ccccc3)nn2c1C	0	0	28.4	0[11.4 µM]
COc1ccccc1-c1n[nH]c(=S)n1-c1ccccc1	0	0	20	0
